Source: PubChem BioAssay AID743279 (National Center for Advancing Translational Sciences (NCATS), 2014)
Screen size: about 360,000 compounds; about 17,000 (4.7%) were called active. Inconclusive results (about 5%) are left out. The sample holds actives, similar compounds and a random draw of the others, so the mix is not that of the screen. Values without a mark were called inactive. No stated cut-off is given here; in the data, active means activity change below about -50%; inconclusive means mostly about -30% to -49%; inactive means weaker than that.

test: qHTS for Inhibitors of Inflammasome Signaling: IL-1-beta AlphaLISA Primary Screen; settings: THP-1 LPS/ATP IL-1B secretion, 16 h; at 57.5 µM, stronger effect = lower value
Procedure, shortened: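 Secreted IL-1B measured by AlphaLISA bead assay after 16 h compound exposure of THP-1 cells; compounds (final up to 57.5 uM) added 1 h before LPS (250 ng/mL) and ATP (1.25 mM) stimulation; lower signal means less secretion.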
On the % scale 0 is the no-effect control and ±100 the full control effect.

Structure (SMILES) | activity change
CCOC(=O)C1=C(CSc2nccn2C)NC(=O)NC1c1ccc(OC)cc1 (configuration not stated) | -4.23%
CC(=O)OC1CCC2(C)C(=CCC3C4CC(=O)N(O)C(=O)C4(C)CCC32)C1 (configuration not stated) | -9.48%
CC1(C)CN(Cc2cccnc2)C(=O)[C@H]1CC(=O)Nc1ccc(Br)cc1 | 24.4%
O=C(Nc1ccc(Br)cn1)c1ccc([N+](=O)[O-])o1 | -155% (active)
Nc1nc(NCCCN2CCOCC2)nc(Nc2ccccc2)c1[N+](=O)[O-] | -59.1% (active)
CC1(C(=O)O)CCCN(C(=O)/C=C/c2ccccc2)C1 (configuration not stated) | 17.4%
O=C(CCCN1C(=O)/C(=C/c2cccs2)SC1=S)Nc1ccc(O)cc1 | -71.2% (active)
COC(=O)C[C@@H]1C=C[C@@H](NS(=O)(=O)c2cccc(OC)c2)[C@@H](CO)O1 | -5.98%
O=C(OCc1ccccc1)N1CCC2CC1c1ccc(-c3ccc4c(c3)OCO4)cc12 (configuration not stated) | 20%
COCCN(C(=O)c1ccco1)c1nnc(-c2ccc(OC)cc2)s1 | -3.55%
N#C/C(=C/c1cccc([N+](=O)[O-])c1)c1nnc2n1CCCCC2 | -112% (active)
Cc1ccc(C)c(NC2=NCC(=O)N2c2ccc3c(c2)OCCO3)c1 | 1.69%
CSc1ccccc1-c1nnc(-c2ccc(Cl)cc2)o1 | -6.95%
Cn1cccc1/C=N/NC(=O)c1ccc(OC(F)(F)C(F)F)cc1 | 81.3%
O=C(Nc1ccccc1)OCc1cn(-c2ccc(Cl)cc2)nn1 | 33.8%
COc1ccccc1CNC(=O)c1cc(-c2cc(Cl)ccc2C)n[nH]1 | -16.3%
COc1ccc(C(=O)CC(=O)c2ccc(C)cc2)c(O)c1 | -20.9%
O=C1C2C3C=CC(C3)C2C(=O)N1c1ccc(-c2nc3ccccc3c(=O)o2)cc1 (configuration not stated) | -10.4%
O=C(NCCCN1CCOCC1)c1ccc([N+](=O)[O-])cc1[N+](=O)[O-] | 47.3%

Structure (SMILES) | activity change
COc1cc(NC(=O)Nc2ccc(C)cc2)cc([N+](=O)[O-])c1 | -21%
CC(=O)c1c(C)[nH]c(C(=O)COC(=O)c2cccc(S(=O)(=O)N(C)c3ccccc3)c2)c1C | -12.5%
CC(NC(=S)Nc1ccccc1)C1COc2ccccc2O1 (configuration not stated) | -4.51%
COc1ccc(NC(=O)CSc2nnnn2-c2cccc(OC)c2)cc1 | -9.12%
Cc1ccc2sc(N(CCN(C)C)C(=O)/C=C/c3cccs3)nc2c1C | 6.57%
CC1(C)CC(=O)C=C(Nc2ccccc2)C1 | -3.98%
COc1ccccc1NC(=O)C(C)OC(=O)CC1CCCC1 (configuration not stated) | 23.8%
O=C(NC1CCN(Cc2ccccc2)CC1)c1cc(Br)c(Br)[nH]1 | -123% (active)
COc1ccccc1-n1nnnc1S(=O)(=O)Cc1ccc(Cl)cc1 | -119% (active)
CCC(CO)Oc1cc(NC(=O)c2cccc3ccccc23)c2ncn(C(C)C)c2c1 (configuration not stated) | -67.6% (active)
OC[C@@H]1CN(C2CCCC2)C[C@H](n2cnc3c(NC4CCC4)ncnc32)O1 | 5.5%
COc1cc(C2c3cc4c(cc3C(O)C3COC(=O)C23)OCO4)cc(OC)c1OC (configuration not stated) | -3.2%
Cc1ccc(S(=O)(=O)N(CC(=O)NN=C2CCN(C)CC2)c2ccc(F)cc2)cc1 | 31%
COc1ccc(C(N)c2csc(NC(=O)Nc3cccc(C(F)(F)F)c3)n2)cc1 (configuration not stated) | -81.4% (active)
C#CCOCCOCCOCCNc1nc(N2CCN(C(=O)CCCCCCCCCCNC(=O)[C@H]([C@@H](C)CC)n3cc(CCCCN=C(N)N)nn3)CC2)nc(N2CCN(C(=O)CCCCCCCCCCNC(=O)[C@H](CO)n3cc(CCCSC)nn3)CC2)n1 | -111% (active)
C=CCOc1ccccc1CNn1c(C)n[nH]c1=S | 0.633%
CCN(C(=O)CN1C(=O)/C(=C/c2ccc(F)cc2)SC1=S)C1CCS(=O)(=O)C1 (configuration not stated) | 0%
CCOC(=O)COn1c(=O)c(-c2ccc(OCC)cc2)[n+]([O-])c2ccccc21 | 4.15%
Cc1cccc(-c2cnc(C(O)c3cc(C)cc(C)c3)[nH]2)c1 (configuration not stated) | -1.76%

Structure (SMILES) | activity change
Cc1nnc(NC(=O)Nc2ccc(Cl)c(Cl)c2)s1 | -94% (active)
COc1cccc(NC(=O)N(C)C[C@@H]2Oc3ncc(Br)cc3C(=O)N([C@@H](C)CO)C[C@H]2C)c1 | 2.84%
COc1ccc(CN(C)C(=O)Cc2c[nH]c3ccccc23)c(OC)c1OC | 5.58%
O=C(O)CC1(CC(=O)Nc2cccc(C(F)(F)F)c2)CCCC1 | 16.7%
O=C(CSCc1ccc([N+](=O)[O-])cc1)Nc1cccc(C(=O)Nc2ccccc2C(=O)O)c1 | 13.4%
CCOC(=O)[C@]12CCC=C1N(Cc1ccco1)C(=O)[C@H](CC(=O)N1CCSCC1)C2 | -5.81%
O=C(CC(CC(=O)c1ccccc1)c1ccco1)c1ccccc1 | 13.9%
O=[N+]([O-])c1ccc(N2CCN(c3ccc(F)cc3)CC2)cn1 | -1.6%
CCOC(=O)N(C)c1c(CC)nc2c(OCc3ccccc3C(=O)OC)cccn12 | 6.05%
COc1ccc(-c2csc3nc(-c4ccccc4F)oc(=O)c23)cc1OC | -84.4% (active)
Cc1ccc(-c2nc3c(C)cc(Br)cn3c2Cc2ccccc2)cc1 | 58%
Cc1ccccc1S(=O)(=O)N1[C@@H](c2cccc(Cl)c2)C(C(=O)OC(C)(C)C)=CC[C@H]1c1ccc(Cl)cc1 | -7.69%
O=C(Nc1ccc(N2CCCC2=O)cc1)c1cncc(Br)c1 | 1.56%
CC(=O)NCCc1ccc(S(=O)(=O)N(C)C2CCS(=O)(=O)C2)cc1 (configuration not stated) | 0%
CCc1cc(-c2nnn(CCC3COCCO3)c2CC)ccc1-c1cn(Cc2ccc3ccccc3c2)nn1 (configuration not stated) | 52.6%
CC(=O)NC(c1ccccc1)c1nc(-c2cccc(C(C)C)c2)cs1 (configuration not stated) | -14.5%
Cc1ccc(NC(=O)Cn2sc3ccccc3c2=O)cc1 | -108% (active)
O=c1[nH]c(N2CCN(Cc3ccc4c(c3)OCO4)CC2)nc2c1CCCC2 | 4.34%
Cc1ccccc1-c1nc(CS(=O)(=O)CC(=O)NC(C)c2ccccc2)c(C)o1 (configuration not stated) | -61.7% (active)
